Assay results: PubChem BioAssay AID1117319 (Southern Research Institute, 2015)
The whole screen tested about 260,000 compounds, of which about 1,500 (0.58%) were called active. Roughly 5% stayed inconclusive and do not appear here.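 How the source made its calls: active means inhibition above a set limit at one or more doses, reproduced on every date tested; inconclusive means results disagree between test dates, or hit never tested in dose response; inactive means the rest.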 A selection follows. Results with a measured potency or affinity are listed apart.

Each compound was assayed against Virion infectivity factor (Human immunodeficiency virus type 1 group M subtype B (isolate BH10)) + Virion infectivity factor (Human immunodeficiency virus type 1 group M subtype B (isolate BRU/LAI)) + Virion infectivity factor (Human immunodeficiency virus type 1 group M subtype B (isolate PCV12)) + Virion infectivity factor (Human immunodeficiency virus type 1 group M subtype B (isolate HXB2)) + DNA dC->dU-editing enzyme APOBEC-3G (Homo sapiens) (UniProt P69720+P69721+P69722+P69723+Q9HC16) (assay: inhibitors of Vif binding to APOBEC3G peptide, primary screen, biochemical, TR-FRET, GST-Vif 1-94, biotin-A3G peptide, dose response retest (AID 1117319;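 further: Vif residues 1-94 fused to GST binding biotinylated APOBEC3G peptide 110-148; 0% = full assay without inhibitor and 100% = GST in place of GST-Vif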)). Details: hits give high values.

inhibition, inactive:
Cc1ccsc1-c1nc(CN(C)C(C2CC2)C2CC2)c(C)o1 4.23%
COc1cc2c(cc1OC)CN(Cc1nc3ccsc3c(=O)[nH]1)CC2 7.56%
COc1ccc(N2CCN(Cc3nc4c(c(=O)[nH]c(=O)n4C)n3CC(C)=O)CC2)cc1 8.98%
Cc1ccc(SCC(=O)Nc2ccc(N3CCOCC3)cc2)cc1C -8.83%
COc1ccc(NC(=O)NNS(=O)(=O)c2ccc(OC)c(OC)c2)c(OC)c1 5.71%
O=C(Nc1ccc(S(=O)(=O)N2CCCCC2)cc1)c1ccccc1Cl 0.17%
Cc1ccc(CSCC(=O)NCc2ccc3c(c2)OCO3)cc1 14.3%
COc1cc2c(cc1OC)CN(C(=O)c1cccc(S(=O)(=O)N3CCc4ccccc43)c1)CC2 8.84%
Cc1ccc(NC(=O)CN(C)C(=O)c2cccc(Br)c2)cc1 -1.1%
Cc1cccc(NC(=O)CNC(=O)c2ccc3nc[nH]c3c2)c1C 9.97%
CCN(CC(=O)Nc1ccc(NC(C)=O)cc1)C(=O)c1cccc(-n2cccc2)c1 16.2%
CN(CC(=O)Nc1ccccc1Cl)C(=O)c1cccc(-n2cccc2)c1 -0.39%
O=C(CNC(=O)c1cccc(-n2cccc2)c1)Nc1ccccc1Br 4.99%
CN(CC(=O)Nc1ccccc1C(F)(F)F)C(=O)c1cccc(-n2cccc2)c1 6.51%
CCN(CC(=O)Nc1c(F)cccc1F)C(=O)c1cccc(-n2cnnn2)c1 -3.65%
Cc1cccc(C)c1NC(=O)CN(C)C(=O)c1cccc(-n2cccc2)c1 9.97%
O=C(CCNS(=O)(=O)c1ccc(F)cc1)N1CCN(c2ncccn2)CC1 -6.24%
Cc1oc2cc3oc(=O)c(CCC(=O)NCCC(=O)O)c(C)c3cc2c1C 2.04%
O=C(O)c1cccc2c1C(=O)c1cc([N+](=O)[O-])cc([N+](=O)[O-])c1-2 6.48%
COc1ccc(C2c3ccsc3CCN2C(=O)NC(C)(C)C)cc1 (stereo not given) -4.12%
COCCN(C(=O)COC(=O)CCOc1ccccc1)c1c(N)n(Cc2ccccc2)c(=O)[nH]c1=O 0.29%
COc1ccc(NC(=O)CSc2ncnc3c2cnn3Cc2ccccc2)cc1OC 23.2%
O=C(Nc1cccc2ccccc12)N1CCN(Cc2ccccc2)CC1 20.5%
COC(=O)CSc1nnc(-c2ccccn2)n1N -2.48%
CCOC(=O)N1CCN(CC(=O)Nc2ccc(OC)cc2)CC1 -0.76%
